Test results as given in the supplement of paper PMC10849652.
Of roughly 7,900 targets only a part is listed; those with a hit were picked by preference. About 0.6% of all pairs of compound and target were hits.

The targets below were run with O=C(CCCCCCC(=O)Nc1ccccc1)NO [vorinostat] (assay: log2 fold change, soluble protein after heating vs DMSO (PISA); higher = thermal stabilisation; K562 cells, 10 uM, 30 min; active = over 0.2 and 3.5 SD of the protein, either way, in both replicates (recomputed)).
Method in brief: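 Thermal stability values are relative to control samples and come from duplicates. They are expressed as log2 fold changes. For measurement, K562 cells (2×10^6 cells/mL) received 10 μM compound for 30 min, and aliquots were heated for 3 min over 48°C-58°C, pooled, and extracted at 4°C in PBS with 0.5% NP-40. Soluble protein, the supernatant after 21,000xg for 90 min, was quantified by TMTpro 16plex LC-MS/MS with equalised channel sums.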

Chain of UniProt Q4G0J3 (Q4G0J3 whole entry, looked up): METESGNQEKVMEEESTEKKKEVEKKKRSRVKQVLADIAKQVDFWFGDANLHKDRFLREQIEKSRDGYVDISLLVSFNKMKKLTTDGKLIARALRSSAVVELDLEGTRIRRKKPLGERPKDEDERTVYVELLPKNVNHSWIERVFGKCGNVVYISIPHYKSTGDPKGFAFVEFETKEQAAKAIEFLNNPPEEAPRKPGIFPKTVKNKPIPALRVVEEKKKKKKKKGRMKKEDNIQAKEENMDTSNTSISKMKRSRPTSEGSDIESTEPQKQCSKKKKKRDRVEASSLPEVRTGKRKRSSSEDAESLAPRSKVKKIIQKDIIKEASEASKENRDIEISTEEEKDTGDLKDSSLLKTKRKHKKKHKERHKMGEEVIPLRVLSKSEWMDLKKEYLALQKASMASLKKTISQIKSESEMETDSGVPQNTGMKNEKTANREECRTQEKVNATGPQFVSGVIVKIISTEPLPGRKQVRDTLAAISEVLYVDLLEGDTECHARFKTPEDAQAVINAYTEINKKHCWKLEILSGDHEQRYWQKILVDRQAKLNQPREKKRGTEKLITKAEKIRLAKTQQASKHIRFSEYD
Chain of UniProt Q9UGP4 (Q9UGP4 whole entry, looked up): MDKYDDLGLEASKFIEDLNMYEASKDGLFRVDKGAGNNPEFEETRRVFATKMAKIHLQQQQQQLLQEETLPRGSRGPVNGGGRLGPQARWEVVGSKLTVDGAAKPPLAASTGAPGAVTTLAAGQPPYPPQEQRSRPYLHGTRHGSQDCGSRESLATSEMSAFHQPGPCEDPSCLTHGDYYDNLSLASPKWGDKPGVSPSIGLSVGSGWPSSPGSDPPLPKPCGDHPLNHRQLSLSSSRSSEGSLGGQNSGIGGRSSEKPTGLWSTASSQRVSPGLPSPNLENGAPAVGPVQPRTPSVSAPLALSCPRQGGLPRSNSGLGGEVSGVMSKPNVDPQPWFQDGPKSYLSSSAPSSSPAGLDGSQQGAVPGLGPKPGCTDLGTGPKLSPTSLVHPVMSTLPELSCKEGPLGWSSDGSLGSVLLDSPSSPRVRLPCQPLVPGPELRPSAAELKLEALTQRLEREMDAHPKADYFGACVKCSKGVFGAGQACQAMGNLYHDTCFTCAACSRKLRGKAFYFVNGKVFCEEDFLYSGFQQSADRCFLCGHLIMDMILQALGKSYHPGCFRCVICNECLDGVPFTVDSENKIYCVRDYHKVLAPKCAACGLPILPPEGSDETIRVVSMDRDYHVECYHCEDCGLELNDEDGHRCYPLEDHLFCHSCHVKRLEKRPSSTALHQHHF
Chain of UniProt Q96A72 (Q96A72 whole entry, looked up): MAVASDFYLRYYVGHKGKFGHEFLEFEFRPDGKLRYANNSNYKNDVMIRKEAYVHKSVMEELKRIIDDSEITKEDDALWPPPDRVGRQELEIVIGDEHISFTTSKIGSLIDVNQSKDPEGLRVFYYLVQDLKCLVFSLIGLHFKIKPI
Chain of UniProt O14880 (O14880 whole entry, looked up): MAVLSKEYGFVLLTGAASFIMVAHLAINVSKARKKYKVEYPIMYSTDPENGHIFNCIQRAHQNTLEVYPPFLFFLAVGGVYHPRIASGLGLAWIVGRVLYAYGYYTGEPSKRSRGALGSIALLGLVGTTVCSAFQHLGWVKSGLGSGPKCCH
Chain of UniProt Q14624 (Q14624 whole entry, looked up): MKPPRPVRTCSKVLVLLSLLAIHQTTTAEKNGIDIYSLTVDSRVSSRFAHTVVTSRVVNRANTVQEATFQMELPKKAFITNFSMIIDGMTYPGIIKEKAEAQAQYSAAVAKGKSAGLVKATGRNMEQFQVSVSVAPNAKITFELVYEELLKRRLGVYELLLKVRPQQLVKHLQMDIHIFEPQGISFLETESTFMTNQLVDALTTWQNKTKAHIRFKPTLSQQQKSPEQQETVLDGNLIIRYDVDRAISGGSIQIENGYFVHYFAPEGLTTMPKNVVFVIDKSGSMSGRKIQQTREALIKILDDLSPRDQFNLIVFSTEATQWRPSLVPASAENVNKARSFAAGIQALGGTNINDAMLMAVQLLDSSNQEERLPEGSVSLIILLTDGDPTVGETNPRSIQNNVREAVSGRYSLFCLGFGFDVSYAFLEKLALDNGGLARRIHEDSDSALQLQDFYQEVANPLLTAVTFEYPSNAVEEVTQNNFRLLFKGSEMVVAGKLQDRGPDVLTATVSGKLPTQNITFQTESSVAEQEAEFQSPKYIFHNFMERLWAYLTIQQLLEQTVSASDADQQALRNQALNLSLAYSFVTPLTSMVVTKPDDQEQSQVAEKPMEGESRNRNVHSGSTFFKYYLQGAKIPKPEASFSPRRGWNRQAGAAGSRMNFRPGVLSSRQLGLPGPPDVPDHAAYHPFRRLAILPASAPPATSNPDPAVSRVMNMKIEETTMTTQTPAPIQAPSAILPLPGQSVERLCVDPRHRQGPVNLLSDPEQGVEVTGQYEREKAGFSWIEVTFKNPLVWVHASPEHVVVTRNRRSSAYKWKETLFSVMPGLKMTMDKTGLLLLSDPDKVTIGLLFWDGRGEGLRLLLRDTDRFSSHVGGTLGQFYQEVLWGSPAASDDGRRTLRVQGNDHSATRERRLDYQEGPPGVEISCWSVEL
Chain of UniProt P48449 (P48449 whole entry, looked up): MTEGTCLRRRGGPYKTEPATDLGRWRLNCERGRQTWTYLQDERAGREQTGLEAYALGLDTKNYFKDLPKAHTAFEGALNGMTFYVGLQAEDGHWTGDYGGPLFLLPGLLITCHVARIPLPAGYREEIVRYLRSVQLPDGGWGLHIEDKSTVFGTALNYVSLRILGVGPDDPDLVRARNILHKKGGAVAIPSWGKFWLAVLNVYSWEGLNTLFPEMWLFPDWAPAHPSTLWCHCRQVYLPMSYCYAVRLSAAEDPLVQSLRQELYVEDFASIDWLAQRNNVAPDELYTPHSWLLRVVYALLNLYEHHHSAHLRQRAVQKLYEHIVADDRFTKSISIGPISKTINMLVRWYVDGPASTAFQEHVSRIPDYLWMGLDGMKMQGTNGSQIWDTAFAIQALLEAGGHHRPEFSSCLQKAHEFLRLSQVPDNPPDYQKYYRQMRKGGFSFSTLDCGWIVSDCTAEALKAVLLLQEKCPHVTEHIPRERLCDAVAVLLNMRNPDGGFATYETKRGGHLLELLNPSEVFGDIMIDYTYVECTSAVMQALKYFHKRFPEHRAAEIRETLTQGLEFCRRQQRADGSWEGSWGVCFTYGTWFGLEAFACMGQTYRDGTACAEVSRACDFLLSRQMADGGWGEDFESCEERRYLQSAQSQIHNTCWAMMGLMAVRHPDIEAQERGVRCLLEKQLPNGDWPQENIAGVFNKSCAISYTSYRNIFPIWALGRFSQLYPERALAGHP
Chain of UniProt Q9C0E8 (Q9C0E8 whole entry, looked up): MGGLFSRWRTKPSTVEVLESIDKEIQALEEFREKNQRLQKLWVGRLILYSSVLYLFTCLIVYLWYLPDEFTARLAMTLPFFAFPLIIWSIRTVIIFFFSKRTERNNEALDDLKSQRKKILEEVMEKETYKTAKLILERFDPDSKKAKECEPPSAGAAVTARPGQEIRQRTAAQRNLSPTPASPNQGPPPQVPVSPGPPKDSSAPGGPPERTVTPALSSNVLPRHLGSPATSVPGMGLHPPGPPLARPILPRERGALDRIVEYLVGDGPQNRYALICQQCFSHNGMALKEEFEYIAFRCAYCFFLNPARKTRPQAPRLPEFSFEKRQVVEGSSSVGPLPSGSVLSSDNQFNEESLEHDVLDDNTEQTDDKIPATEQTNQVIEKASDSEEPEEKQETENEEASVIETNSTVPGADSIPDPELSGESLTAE
Chain of UniProt Q9NUN5 (Q9NUN5 whole entry, looked up): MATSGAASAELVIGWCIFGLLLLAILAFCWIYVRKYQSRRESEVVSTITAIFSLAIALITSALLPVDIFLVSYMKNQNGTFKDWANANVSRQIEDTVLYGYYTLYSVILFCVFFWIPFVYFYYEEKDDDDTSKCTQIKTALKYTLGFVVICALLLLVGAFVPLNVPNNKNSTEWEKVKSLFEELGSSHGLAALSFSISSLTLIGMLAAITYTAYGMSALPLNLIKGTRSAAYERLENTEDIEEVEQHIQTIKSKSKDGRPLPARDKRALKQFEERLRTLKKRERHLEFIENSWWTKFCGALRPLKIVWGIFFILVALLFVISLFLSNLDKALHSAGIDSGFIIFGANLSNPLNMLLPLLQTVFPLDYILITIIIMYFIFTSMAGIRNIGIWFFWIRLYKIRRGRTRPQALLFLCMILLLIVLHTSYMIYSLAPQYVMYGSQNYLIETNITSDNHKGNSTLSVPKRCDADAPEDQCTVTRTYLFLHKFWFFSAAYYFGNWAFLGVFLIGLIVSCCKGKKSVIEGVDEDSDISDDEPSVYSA
Chain of UniProt Q92615 (Q92615 whole entry, looked up): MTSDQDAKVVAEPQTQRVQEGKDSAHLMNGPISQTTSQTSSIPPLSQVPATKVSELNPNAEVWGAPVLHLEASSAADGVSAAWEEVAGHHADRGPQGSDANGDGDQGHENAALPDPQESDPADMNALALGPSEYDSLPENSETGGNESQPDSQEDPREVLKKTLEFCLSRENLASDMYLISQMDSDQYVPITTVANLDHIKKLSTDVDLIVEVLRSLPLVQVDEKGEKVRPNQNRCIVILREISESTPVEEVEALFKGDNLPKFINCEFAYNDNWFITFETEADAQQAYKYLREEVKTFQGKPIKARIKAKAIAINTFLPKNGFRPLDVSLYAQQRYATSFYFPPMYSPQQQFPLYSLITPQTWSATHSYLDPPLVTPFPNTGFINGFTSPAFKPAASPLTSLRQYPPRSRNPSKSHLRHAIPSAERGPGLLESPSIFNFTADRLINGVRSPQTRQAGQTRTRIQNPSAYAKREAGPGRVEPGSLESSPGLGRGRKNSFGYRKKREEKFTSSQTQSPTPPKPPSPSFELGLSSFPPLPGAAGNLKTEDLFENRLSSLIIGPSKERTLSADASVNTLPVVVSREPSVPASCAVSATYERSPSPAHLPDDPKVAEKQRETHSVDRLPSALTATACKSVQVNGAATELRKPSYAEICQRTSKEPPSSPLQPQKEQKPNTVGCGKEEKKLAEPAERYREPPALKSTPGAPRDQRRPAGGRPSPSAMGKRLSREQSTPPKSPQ

log2 fold change, inactive:
LUC7L2 (UniProt Q9Y383) 0.029, ILF3 isoform 7 (UniProt Q12906) -0.052, MAGOHB (UniProt Q96A72) -0.023, KDM5D isoform 3 (UniProt Q9BY66) 0.006, LIMD1 (UniProt Q9UGP4) 0.025, MED1 (UniProt Q15648) 0.05, MCL1 (UniProt Q07820) 0.011, LIMA1 isoform 4 (UniProt Q9UHB6) 0.067, LMBRD1 (UniProt Q9NUN5) 0.048, KIF13A (UniProt Q9H1H9) -0.178, MARCKSL1 (UniProt P49006) -0.062, LARP4 isoform 4 (UniProt Q71RC2) 0.133, KIF21A isoform 4 (UniProt Q7Z4S6) 0.012, LEMD3 (UniProt Q9Y2U8) 0.035, MAP3K7 (UniProt O43318) 0.033, MAPKAPK3 (UniProt Q16644) -0.006, MAPK14 isoform 2 (UniProt Q16539) -0.055, ITIH4 (UniProt Q14624) 0.343, MAGEA9 (UniProt P43362) 0.132, IMMT isoform 4 (UniProt Q16891) 0.008, MEPCE (UniProt Q7L2J0) 0.107, LSS (UniProt P48449) 0.052, LONP2 (UniProt Q86WA8) -0.006, KDM3B (UniProt Q7LBC6) 0.069, LARP4B (UniProt Q92615) 0.027, LDLR (UniProt P01130) -0.038, IRF2BPL (UniProt Q9H1B7) 0.007, LTN1 isoform 3 (UniProt O94822) 0.148, LARP7 isoform 3 (UniProt Q4G0J3) 0.082, LNPK (UniProt Q9C0E8) -0.006, MAP2K3 isoform 3 (UniProt P46734) 0.02, MICU2 (UniProt Q8IYU8) 0.073, MGST3 (UniProt O14880) -0.043, KSR1 (UniProt Q8IVT5) 0.013, IWS1 (UniProt Q96ST2) -0.008, MFN1 (UniProt Q8IWA4) 0.021, MARK3 (UniProt P27448) 0.139, MDC1 (UniProt Q14676) -0.164, MAP4 (UniProt E7EVA0) -0.018
